This is an account of results in PubChem BioAssay (Tox21).

Several values for one entry are separate records, joined by “and”; a condition that tells them apart may be missing. Equal values may be shown once. Records with an inconclusive call do not appear. Values without a mark were called inactive. Activity calls are given as the source filed them. Calls follow the shape of the dose curve; as a rule, active = well fitted activation curve with a large enough effect in the repeat runs; inconclusive = weak or mixed curves; inactive = flat fitted curve, though single readings scatter.
% is scaled to controls: 0 for no effect and ±100 for the full control effect; potency is read from the fitted curve at half-maximal effect.

The nature of this assay: A CellTox Green Cytotoxicity Assay to monitor cytotoxicity in HepG2 cells - 40 hour (AID 1224879). Also: nearly all actives have a fitted effect of over 40% in size. As to conditions: CellTox Green fluorescence; series mostly up to 76.8 µM; cytotoxicity increase: at the top concentration. From the text:
National Center for Advancing Translational Sciences [NCATS]
NIH Chemical Genomics Center [NCGC]
U.S. Environmental Protection Agency [EPA]
National Institutes of Environmental Health Sciences [NIEHS]
National Toxicology Program [NTP]
Cell-based models are critical for drug discovery. Determining the natural cytotoxic effects resulting from test compounds is an essential research activity. A CellTox Green Cytotoxicity Assay to monitor cytotoxicity in real time of continues cell culture during 40 hours of the compound treatment was used to screen Tox21 10K library compounds in HepG2 cells. CellTox Green Cytotoxicity Assay is a nonlytic, homogeneous, biofluorescent method to measure cytotoxicity in cell culture after experimental manipulation. The assay system uses a proprietary asymmetric cyanine dye that is excluded from viable cells but preferentially stains the dead cell's DNA. […] Viable cells produce no appreciable increases in fluorescence. Therefore, the fluorescence signal produced by the binding interaction with dead cell DNA is proportional to cytotoxicity.
The mixture of HepG2 cell suspension and reagents were dispensed at 600cells/6 ul/well in 1536-well tissue culture treated black solid bottom plates using a Multidrop dispenser. After the assay plates were incubated at a 37 C/5% CO2 incubator for 5 hours, 23 nL of compounds dissolved in DMSO, positive and negative controls was transferred to the assay plate by a pintool work station. The plates were incubated at 37 C for 40 hours. The fluorescence intensity were measured at 0h, 8h, 16h, 24h, 32h and 40h time points using ViewLux plate reader during compound treatment.
Take `Oc1ccc2ccc3cccc4ccc1c2c34`: the Potency is 54.9 µM (active).

As for `ClC1=C(Cl)[C@]2(Cl)[C@@H]3[C@@H]4C[C@@H]([C@H]5O[C@@H]45)[C@@H]3[C@@]1(Cl)C2(Cl)Cl`, the Potency is 49 µM (active).

As for `O=C(NC(=O)c1c(F)cccc1F)Nc1cc(Cl)c(OC(F)(F)C(F)F)c(Cl)c1`, the “cytotoxicity increase” value was -4.55%.

For `CN(C)C1CSSSC1`, the “cytotoxicity increase” value was -0.569%.

In the case of `C=CC(=O)OCC(COC(=O)C=C)(COC(=O)C=C)COC(=O)C=C`, the Potency was 21.9 µM (active).

For `COC(=O)N(C(=O)N1CO[C@@]2(C(=O)OC)Cc3cc(Cl)ccc3C2=N1)c1ccc(OC(F)(F)F)cc1`, the “cytotoxicity increase” value was 3.91%.

For the compound `COP(=O)(CCC(=O)NCO)OC`, the “cytotoxicity increase” value is -6.78%.

`CCS(=O)(=O)c1cccnc1S(=O)(=O)NC(=O)Nc1nc(OC)cc(OC)n1`: the “cytotoxicity increase” value was -0.0893%.

As to `COc1ccc([N+](=O)[O-])cc1O`, the “cytotoxicity increase” value was -0.0482% [at 35.3 µM].

Consider `Clc1ccc(-c2ccccc2)cc1`, for which the “cytotoxicity increase” value was -15.6%.

Take `CCCN(CCC)c1c([N+](=O)[O-])cc(S(N)(=O)=O)cc1[N+](=O)[O-]`: the Potency was 11 µM (active).

For the compound `CC(C)OS(C)(=O)=O`, the “cytotoxicity increase” value is 3.14%.

Take `S=C=Nc1cccc2ccccc12`: the “cytotoxicity increase” value was 14.7%.

Regarding `CCCCCCCCCCCCCN1CC(C)OC(C)C1` (stereo not given), the “cytotoxicity increase” value was 0.71%.

Take `N#Cc1ccccc1Cl`: the “cytotoxicity increase” value was -0.005%.

With `ClC1=C(Cl)[C@]2(Cl)[C@H]3[C@H]([C@H]4C=C[C@H]3C4)[C@@]1(Cl)C2(Cl)Cl`, the “cytotoxicity increase” value was 0.0305%.

`Cc1ccc(CCl)cc1`: the “cytotoxicity increase” value was 3.98%.

In the case of `CN(CCCC(O)c1cccnc1)N=O` (stereo not given), the “cytotoxicity increase” value was -20.2%.

In the case of `N#CCc1ccc(Cl)cc1`, the “cytotoxicity increase” value is -0.328%.

In the case of `COc1ccc(/C(=C/C(=O)N2CCOCC2)c2ccc(Cl)cc2)cc1OC`, the “cytotoxicity increase” value was 8.4%.

Consider `O=c1[nH]c2ccccc2n1C1CCN(CCCC(c2ccc(F)cc2)c2ccc(F)cc2)CC1`, for which the Potency was 19.5 µM (active) and 21.3 µM (active).

Regarding `O=C(Nc1ccc2[nH]ccc2c1)c1cc2cc(F)ccc2n1Cc1cccc(F)c1`, the “cytotoxicity increase” value is -11.3%.

Consider `CC(C)CC(C)(c1ccc(O)cc1)c1ccc(O)cc1`, for which the Potency is 43.8 µM (active).

For `BrCBr`, the “cytotoxicity increase” value was -1.11%.

As for `O=c1[nH]c2ccccc2n1CCCN1CCC(n2c(=O)[nH]c3cc(Cl)ccc32)CC1`, the Potency is 23.9 µM (active).

For the compound `CCCOCC(=Nc1ccc(Cl)cc1C(F)(F)F)n1ccnc1`, the Potency is 43.6 µM (active).

As for `N#CC(Cl)Cl`, the Potency is 1.2 µM (active).

`C=COCCCl`: the “cytotoxicity increase” value is -10.1%.

Take `[CH3][Hg][Cl]`: the Potency was 12.3 µM (active).

As for `CN(C)c1ccc(N=Nc2ccccc2)cc1`, the “cytotoxicity increase” value was -0.389%.

Take `C=CC(=O)OCCCCOC(=O)C=C`: the Potency is 49 µM (active).

Regarding `Oc1cccc(-c2ccccc2)c1`, the “cytotoxicity increase” value was 3.18%.

Regarding `CCCCCCCCCCCCCCCC[n+]1ccccc1`, the Potency was 15.5 µM (active) [middle of 4 runs].

For `CCOP(=S)(OCC)SCS(=O)(=O)C(C)(C)C`, the “cytotoxicity increase” value is 0.975%.

As for `Clc1ccc(CCC(Cn2ccnc2)Sc2c(Cl)cccc2Cl)cc1` (stereo not given), the Potency was 10.7 µM (active).

For the compound `C[C@H]1O[C@@H](O[C@H]2[C@@H](O)C[C@H](O[C@H]3[C@@H](O)C[C@H](O[C@H]4CC[C@@]5(C)[C@H](CC[C@@H]6[C@@H]5CC[C@]5(C)[C@@H](C7=CC(=O)OC7)CC[C@]65O)C4)O[C@@H]3C)O[C@@H]2C)C[C@H](O)[C@@H]1O`, the Potency result was “inactive”.

On to `OC(Cc1ccccc1Cl)(Cn1cncn1)C1(Cl)CC1` (stereo not given), for which the “cytotoxicity increase” value was -1.67%.

Regarding `O=c1oc2ccccc2c(O)c1Cc1c(O)c2ccccc2oc1=O`, the “cytotoxicity increase” value is -14% [at 35.3 µM].

Regarding `C[C@@H](Oc1ccc(Cl)cc1Cl)C(=O)O`, the “cytotoxicity increase” value is -11.7%.

Consider `C[C@@H]1O[C@@H](O[C@H]2C[C@@H](O)[C@]3(CO)[C@H]4[C@H](O)C[C@]5(C)[C@@H](C6=CC(=O)OC6)CC[C@]5(O)[C@@H]4CC[C@]3(O)C2)[C@H](O)[C@H](O)[C@H]1O`, for which the Potency entry was “inactive”.
